This passage reports inhibition results from PubChem BioAssay AID690 (Sanford-Burnham Center for Chemical Genomics, 2007).

As a reminder, the inhibition is the relative decrease from the control value, in per cent.

Hit rate of the full screen: of about 96,000 compounds, about 80 (0.08%) were called active. Only a sample is shown. Measured potencies and affinities stand elsewhere. Unmarked numbers belong to inactive results. No rule for the calls is given here.

The target in this assay is Alkaline phosphatase, placental type (Homo sapiens) (UniProt P05187). The assay is described as follows: PLAP enzyme inhibitors, biochemical, luminescence, HTS (AID 690). The note with it: purified PLAP, luminescent substrate; at 20 µM; active compounds read high.
Sequence of Alkaline phosphatase, placental type (Homo sapiens) (P05187 whole entry, looked up): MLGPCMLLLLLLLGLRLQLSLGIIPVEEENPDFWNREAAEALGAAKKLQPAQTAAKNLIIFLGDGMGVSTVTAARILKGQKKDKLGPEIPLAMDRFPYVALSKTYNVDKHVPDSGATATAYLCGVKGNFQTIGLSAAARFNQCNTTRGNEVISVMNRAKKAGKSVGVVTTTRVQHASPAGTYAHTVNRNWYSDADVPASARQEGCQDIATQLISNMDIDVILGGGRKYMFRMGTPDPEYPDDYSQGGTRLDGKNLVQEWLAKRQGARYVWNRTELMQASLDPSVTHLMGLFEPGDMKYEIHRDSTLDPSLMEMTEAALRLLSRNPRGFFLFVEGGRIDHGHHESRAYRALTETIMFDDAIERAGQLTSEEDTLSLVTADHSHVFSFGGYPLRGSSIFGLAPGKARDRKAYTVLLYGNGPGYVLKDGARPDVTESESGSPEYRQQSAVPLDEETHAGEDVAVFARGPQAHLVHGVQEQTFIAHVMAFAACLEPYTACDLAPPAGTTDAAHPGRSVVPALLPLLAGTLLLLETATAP
`Cc1ccc(NC(=S)NC(NC(=O)Cc2cccc3ccccc23)C(Cl)(Cl)Cl)cc1` (stereo unspecified): the inhibition is 36.5%.

On to `Cc1ccc(C)c(NC(=S)NC(NC(=O)N(C)C)C(Cl)(Cl)Cl)c1` (stereo unspecified), for which the inhibition is -58%.

Take `Cc1nc(N2CCN(S(=O)(=O)c3ccccc3)CC2)c2c3c(sc2n1)CC(C)CC3` (stereo unspecified): the inhibition is -34.1%.

For `O=C1c2ccc3c4c(ccc(c24)C(=O)N1Cc1cccnc1)C(=O)N(Cc1cccnc1)C3=O`, the inhibition was 4.9%.

On to `CC(O)CNc1nc2c(c(=O)n(C)c(=O)n2C)n1C/C=C/c1ccccc1` (stereo unspecified), for which the inhibition is -20.9%.

Take `CCN1C(=O)/C(=C2\C=Cc3ccccc3N2CC)SC1=S`: the inhibition was 23.5%.

Consider `CCCN1/C(=C2/SC(=S)N(CC)C2=O)C=Cc2ccccc21`, for which the inhibition was 11.9%.

Turning to `CCn1ncc(Br)c1C(=O)N(C)C12CC3CC(CC(C3)C1)C2`, the inhibition was -9.1%.

Consider `CN(CCNC(=O)c1cccc(N2CCCC2=O)c1)Cc1ccccc1`, for which the inhibition was -40.3%.

Take `O=P(C1=C(N2CCOCC2)/C(=C\c2ccccc2)CC1)(N1CCOCC1)N1CCOCC1`: the inhibition was -69.4%.

As for `O=C1Nc2ccccc2/C1=N\N=C\C1=C(N2CCOCC2)C(=C\c2ccccc2)/CC1`, the inhibition is -12.2%.

In the case of `O=C(O)c1c(Cl)c(Cl)c(Cl)c(Cl)c1C(=O)N1CCCC1`, the inhibition was -10.8%.

For the compound `CCOCC(O)CSCc1ccc(Cl)cc1` (stereo unspecified), the inhibition was -5%.

In the case of `COc1ccc(CNC(=O)c2ccc(-c3ccccc3)cc2)cc1`, the inhibition is 6.9%.

Turning to `Fc1cccc(Cl)c1CSc1nnnn1-c1ccc2c(c1)OCO2`, the inhibition is 22.7%.

With `Fc1ccccc1CSc1nnnn1-c1ccc2c(c1)OCO2`, the inhibition was 13.8%.

As to `CCOC(=O)CC(=O)CSc1nc2c(cc1C#N)CCC2`, the inhibition was 0%.

Take `CC(C)NS(=O)(=O)c1ccc(OCC(=O)NCc2ccccc2)cc1`: the inhibition was -1.7%.

With `O=C1C2C3C=CC(C3)C2C(=O)N1c1n[nH]c(CCc2ccccc2)n1` (stereo unspecified), the inhibition was 30%.

Take `O=C1C2CC=CCC2C(=O)N1c1n[nH]c(CCc2ccccc2)n1` (stereo unspecified): the inhibition is -20.2%.

As for `O=C1C2CC=CCC2C(=O)N1c1n[nH]c(Cc2ccccc2)n1` (stereo unspecified), the inhibition was 62.3%.

With `O=C1C2C3C=CC(C3)C2C(=O)N1c1cccc(N2C(=O)C3C4C=CC(C4)C3C2=O)n1` (stereo unspecified), the inhibition is -1.8%.

On to `O=C1C2C3C=CC(C3)C2C(=O)N1c1cccnc1` (stereo unspecified), for which the inhibition was 15.9%.

Take `O=C1C2C3C=CC(C3)C2C(=O)N1Cc1cccnc1` (stereo unspecified): the inhibition was 0.6%.

Take `Cc1ccc(SCCNC(=O)C(CO)(CO)CO)cc1`: the inhibition is 11.9%.

Take `COc1ccc(CN(Cc2cc3ccc(C)cc3[nH]c2=O)Cc2nnnn2C2CCCC2)cc1`: the inhibition was -54.8%.

Turning to `Cc1ccc(-c2cc(C(=O)N/N=C\c3cnn(C)c3C)c3ccccc3n2)cc1C`, the inhibition is -102%.

Take `C=CCn1c(SCC(=O)Nc2ccccc2OC)nnc1-c1ccco1`: the inhibition is 8%.

As for `O=C(C1CC1)N1CCN=C1SCc1cccc(C(F)(F)F)c1`, the inhibition is 3%.

For the compound `CCOCCCNC(=O)C1CCCN1S(=O)(=O)c1ccc(Cl)cc1` (stereo unspecified), the inhibition is 8.4%.

With `C#CC(CC)(CC)NC(=O)c1c(C)noc1C`, the inhibition was 4.5%.

In the case of `O=C(Cc1cccs1)NCc1ccc(F)cc1`, the inhibition was -6%.

For `CN1CCN(c2nc3c(c(=O)n(C)c(=O)n3C)n2CC(=O)C23CC4CC(CC(C4)C2)C3)CC1`, the inhibition is -54.5%.

Turning to `O=C1/C(=C/c2cccs2)SC(=S)N1c1ccccc1`, the inhibition was 12.2%.

As for `CCN(CC)c1ccc(N2C(=O)/C(=C/c3cccs3)SC2=S)cc1`, the inhibition was 3.4%.

As for `CC(C)N(CCNS(=O)(=O)c1ccc(Cl)cc1)C(C)C`, the inhibition was 9.6%.

In the case of `O=C(Nc1ccccc1C(F)(F)F)c1ccc(CN2CCC(Cc3ccccc3)CC2)cc1`, the inhibition was -22.3%.

Take `Cc1ccc(-c2cc(C(=O)N/N=C/c3c(C)nn(-c4ccccc4)c3C)[nH]n2)cc1`: the inhibition is -2.5%.

With `Cc1nn(-c2ccccc2)c(C)c1/C=N/NC(=O)c1cc(C(C)(C)C)[nH]n1`, the inhibition was -32%.

As for `O=c1[nH]c(CSc2nnc(-c3ccncc3)n2Cc2ccco2)nc2ccccc12`, the inhibition was -3.5%.

Regarding `N=c1oc2ccc3ccccc3c2cc1-c1nnc2n1CCCCC2`, the inhibition was -35.4%.

Take `O=[N+]([O-])c1ccc(C2CCCC/C2=N/OCc2ccc(F)cc2)c([N+](=O)[O-])c1` (stereo unspecified): the inhibition is 25.8%.

For `CC1CCC/C(=N/Nc2ccc([N+](=O)[O-])cc2[N+](=O)[O-])C1` (stereo unspecified), the inhibition is 21.1%.

For the compound `CCN(CC)CCCNC(=O)N[C@@H](Cc1ccccc1)C(=O)O`, the inhibition was -2.1%.

As for `CC(=O)c1c(C(C)=O)c(C)n(-c2ccc(O)cc2)c1C`, the inhibition is -4.3%.

Regarding `CC(NC(=O)NCc1cccnc1)(C(F)(F)F)C(F)(F)F`, the inhibition is -6.1%.

As for `O=C(NCc1cccnc1)NC1(C(F)(F)F)Oc2ccccc2O1`, the inhibition was 12.3%.

Turning to `COCC(C)NC(=O)NC1(C(F)(F)F)Oc2ccc(Cl)cc2O1` (stereo unspecified), the inhibition is 34.9%.

For the compound `CCCCNC(=O)NC1(C(F)(F)F)Oc2ccccc2O1`, the inhibition was -12%.

As for `Cc1nccn1S(=O)(=O)c1ccc(Br)cc1Br`, the inhibition was -1.1%.

With `OC(CC1CC12c1ccccc1-c1ncccc12)(c1ccccc1)c1ccccc1` (stereo unspecified), the inhibition was -45%.

As to `CCCCn1cc(C(=O)c2cc(Br)ccc2O)cc(C#N)c1=O`, the inhibition was -1.5%.

As for `CCCC1CCc2c(c3ccccc3[nH]c2=O)O1` (stereo unspecified), the inhibition is -5%.

`CC1CCc2c(c3ccccc3[nH]c2=O)O1` (stereo unspecified): the inhibition was 9%.

As for `Fc1ccc(CSc2nnc(-c3cnccn3)n2Cc2ccco2)cc1`, the inhibition is 7.7%.

`CCCCOC(=O)CNc1n[nH]c(=S)[nH]c1=O`: the inhibition was -1.8%.

Take `CCCCOC(=O)C(C)Nc1n[nH]c(=O)[nH]c1=O` (stereo unspecified): the inhibition is 3.9%.

For the compound `CCN1CCN(Cc2nc3c(c(=O)n(C)c(=O)n3C)n2Cc2cccc3ccccc23)CC1`, the inhibition was -34.1%.

With `Cc1ccccc1CN(c1ccc(C(=O)N2CCc3ccccc3C2)cc1)S(C)(=O)=O`, the inhibition was -40.7%.

As for `O=C(c1cccs1)c1coc2ccc(O)c(CN3CCOCC3)c12`, the inhibition is -1%.

As to `Cc1ccc(OCn2c(=O)sc3ccccc32)cc1`, the inhibition was -9%.

For `O=c1sc2ccccc2n1CCOc1ccccc1`, the inhibition was 33.9%.

As for `CCOc1ccc(NC(N)=O)cc1OCC`, the inhibition was 13.6%.

On to `O=P(O)(O)c1ccccc1OCCCCCOc1ccccc1P(=O)(O)O`, for which the inhibition is 21.2%.

`O=P(O)(O)c1ccccc1OCCOCCOc1ccccc1P(=O)(O)O`: the inhibition was 17.4%.

`CSC1=C(C#N)C(c2ccccc2C)C(C#N)=C(N)N1` (stereo unspecified): the inhibition is 17.9%.

As for `O=C(NC(Cc1ccc(F)cc1)C(=O)O)c1ccccc1` (stereo unspecified), the inhibition is -2.2%.

Take `Cc1cc(C)n2nc(SCc3nnc(SCc4ccccc4)s3)nc2n1`: the inhibition was -20.5%.

For `COC(=O)c1cc(NC(=O)C2COc3ccccc3O2)ccc1Cl` (stereo unspecified), the inhibition is 28.8%.

On to `Cc1c(NC(=O)C(C)OC(=O)CNC(=O)c2ccccc2)c(=O)n(-c2ccccc2)n1C` (stereo unspecified), for which the inhibition is 5.2%.

As for `O=C(CSc1n[nH]c(-c2ccncc2)n1)c1ccccc1`, the inhibition is 7.6%.

With `O=C(CSc1n[nH]c(-c2ccccc2)n1)c1ccccc1`, the inhibition was -11.7%.

For the compound `Cc1ccc(C(=O)CSc2nc3ccccc3c(=O)[nH]2)cc1`, the inhibition is -27.5%.

On to `CC(C)(C)c1ccc(C(=O)CSc2nc3ccccc3c(=O)[nH]2)cc1`, for which the inhibition is -9.7%.

On to `COc1ccc(Cn2c(CCC(=O)Nc3ccc(CC#N)cc3)nc3cccnc32)cc1`, for which the inhibition is 11.1%.

Regarding `O=C(C[n+]1ccc(C(=O)N/N=C/c2ccc(O)cc2)cc1)c1ccccc1`, the inhibition is 23.2%.

In the case of `O=C(C[n+]1ccc(C(=O)N/N=C/c2ccc(OCc3ccccc3)cc2)cc1)c1ccccc1`, the inhibition was 41.8%.

For the compound `CC(=O)NC1C(=O)N=C(SCC(=O)NC(C)c2ccccc2)NC1=O` (stereo unspecified), the inhibition was -18.8%.

Consider `C=CCNS(=O)(=O)CC12CCC(CC1=O)C2(C)C` (stereo unspecified), for which the inhibition was 4.8%.

Turning to `O=C(NC1(C(F)(F)F)Oc2ccccc2O1)N1CCCC1`, the inhibition was -7.5%.

For `CCOC(=O)Cc1csc(NC(=O)NC2(C(F)(F)F)Oc3ccc(Cl)cc3O2)n1` (stereo unspecified), the inhibition was 30.3%.

With `O=C(Nc1cc(N2CCOCC2)ncn1)c1ccccc1`, the inhibition was 1.3%.

For the compound `O=C(Nc1cc(N2CCOCC2)ncn1)Nc1cccc2ccccc12`, the inhibition was 14.5%.

Take `CC(=O)OC(C)(C)C#CCN1CCCC1`: the inhibition was 24.5%.

With `CC(=O)N1CCN(C(=S)c2ccc([N+](=O)[O-])cc2)CC1`, the inhibition is 12.8%.

As for `Cc1[nH]c2ccccc2c1C(=O)/C=C/c1ccccc1`, the inhibition was 10.6%.

Regarding `Cc1[nH]c2ccccc2c1/C=N/n1cnnc1`, the inhibition was 7.5%.

As to `Cc1nn(CC(O)Cn2cnc3c2c(=O)n(C)c(=O)n3C)c(C)c1Br` (stereo unspecified), the inhibition was -1.6%.

Turning to `CCOc1cccc(-c2nc(C(N)=O)c3[nH]c(=O)n(-c4cccc(Cl)c4)c3n2)c1O`, the inhibition is -27.5%.

As for `COc1ccc(OCCNc2cc(Cl)ccc2[N+](=O)[O-])cc1`, the inhibition is 4.1%.

With `COc1cccc(OCCNc2cc(N3CCCCC3)ccc2[N+](=O)[O-])c1`, the inhibition was -2.3%.

`CCC(=O)NCCc1nc2cc(NC(=O)c3ccccc3OC)ccc2n1C`: the inhibition is -60.5%.

Take `CCOC(=O)c1c(C)n(CC(COC(C)=O)OC(C)=O)c2ccc(OC(C)=O)cc12` (stereo unspecified): the inhibition was -45.7%.

In the case of `CCCCN(CCCC)S(=O)(=O)c1ccc(C(=O)Nc2nnc(CSC)o2)cc1`, the inhibition was -15.3%.

On to `c1ccc([C@H]2CC3C[C@@H](c4ccccc4)N2O3)cc1`, for which the inhibition was -8.8%.

Take `O=C(NC1CCCCCC1)c1nc2ncccn2n1`: the inhibition is 2.9%.
